What is called inhibition is the change of the read-out against control, counted positive when it falls.

Activity calls are given as the source filed them.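 How the source made its calls: active means mean inhibition above 46.68%, the untreated control wells mean plus 3 SD; inactive means the rest.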 Numbered stars: 1 amine (or outer) side, 2 acyl side, 3 side chain; on linkers, the order of the positions; unused ones are H or OH. Bridge positions count the residues as written; N and C are the ends. Square brackets hold non-standard residues; d marks the D form. Peptide text beside a SMILES is read from it. ξ: configuration not given here. X1 = CC[C@H](CCC[C@@H](O)[C@@H](C)C(=O)O[C@H](C)[C@@H](C)C/C=C(C)/C(=C\C(=O)[*:1])OC)O[*:2]; NMeξIle = CC[C@H](C)C(NC)C(=O)O; NMeV = CN[C@H](C(=O)O)C(C)C; NMeS = CN[C@@H](CO)C(=O)O

The record followed here is PubChem BioAssay.

For the test, the target named is Nuclear receptor coactivator 1 (Homo sapiens) (UniProt Q15788). In words: SRC1 coactivator transcriptional activity inhibitors, confirmation, cell-based, luminescence, quadruplicate (AID 588820).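 Further: 0% = DMSO wells and 100% = gossypol 36 µM treated wells.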 The note with it: HEK293 GAL4-SRC1 luciferase reporter, at 3.6 µM, hits give high values. For orientation: Reporter assays use an easily measured gene product as a stand-in for the process of interest.
Nuclear receptor coactivator 1 (Homo sapiens), sequence (Q15788 whole entry, looked up, the tested form may be a part): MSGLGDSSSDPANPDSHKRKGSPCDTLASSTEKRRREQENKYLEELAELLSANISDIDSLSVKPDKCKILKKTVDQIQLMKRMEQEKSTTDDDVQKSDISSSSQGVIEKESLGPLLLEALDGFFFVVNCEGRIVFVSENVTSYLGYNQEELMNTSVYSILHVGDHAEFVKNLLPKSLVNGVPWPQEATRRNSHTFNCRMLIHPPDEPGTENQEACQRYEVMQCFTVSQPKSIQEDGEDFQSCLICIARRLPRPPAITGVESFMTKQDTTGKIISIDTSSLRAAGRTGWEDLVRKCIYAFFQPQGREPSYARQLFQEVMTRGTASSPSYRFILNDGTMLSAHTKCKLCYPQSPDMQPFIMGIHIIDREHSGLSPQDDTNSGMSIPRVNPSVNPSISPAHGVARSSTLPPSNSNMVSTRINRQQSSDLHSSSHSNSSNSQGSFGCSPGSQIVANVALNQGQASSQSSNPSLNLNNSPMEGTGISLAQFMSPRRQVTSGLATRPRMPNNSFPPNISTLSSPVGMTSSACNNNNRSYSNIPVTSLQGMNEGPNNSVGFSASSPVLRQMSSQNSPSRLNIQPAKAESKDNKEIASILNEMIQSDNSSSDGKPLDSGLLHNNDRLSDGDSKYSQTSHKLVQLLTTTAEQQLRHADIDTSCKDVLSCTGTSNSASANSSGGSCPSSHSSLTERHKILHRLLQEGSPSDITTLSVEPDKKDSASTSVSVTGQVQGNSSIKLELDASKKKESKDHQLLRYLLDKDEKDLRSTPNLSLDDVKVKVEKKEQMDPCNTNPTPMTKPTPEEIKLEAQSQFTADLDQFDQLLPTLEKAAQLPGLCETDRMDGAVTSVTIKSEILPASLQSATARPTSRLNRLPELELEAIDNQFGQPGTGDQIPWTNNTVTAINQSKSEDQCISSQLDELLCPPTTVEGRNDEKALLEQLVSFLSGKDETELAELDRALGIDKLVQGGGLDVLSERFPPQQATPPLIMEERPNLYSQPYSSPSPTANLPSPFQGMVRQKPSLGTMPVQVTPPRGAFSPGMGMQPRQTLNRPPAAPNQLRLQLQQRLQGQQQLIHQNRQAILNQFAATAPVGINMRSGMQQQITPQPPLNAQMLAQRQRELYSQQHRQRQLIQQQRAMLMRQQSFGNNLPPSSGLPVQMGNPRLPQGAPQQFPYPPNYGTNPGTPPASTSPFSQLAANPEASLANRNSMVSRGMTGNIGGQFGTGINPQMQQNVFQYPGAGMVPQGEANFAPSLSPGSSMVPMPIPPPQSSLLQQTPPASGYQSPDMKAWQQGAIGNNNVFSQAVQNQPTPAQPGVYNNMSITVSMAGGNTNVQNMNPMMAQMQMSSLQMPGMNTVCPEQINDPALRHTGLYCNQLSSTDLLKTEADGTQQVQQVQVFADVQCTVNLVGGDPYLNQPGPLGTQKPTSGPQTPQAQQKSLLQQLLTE
Consider `CCC1(O)C(=O)OCc2c1cc1n(c2=O)Cc2cc3c(N)cccc3nc2-1` (stereo not given), for which the inhibition was 54.4% (active).
`CCCOC(c1ccccc1)(c1ccc(C(F)(F)F)cc1)C(Oc1nc(C)cc(C)n1)C(=O)O` (stereo not given): the inhibition is 51.6% (active).
The value for `N=c1c2c(n(Cc3ccc(F)cc3)c3c1CCC3)CCC2` was 17.8% (inactive); that for `Cc1cc(/C=N/n2cnnc2)c(C)n1-c1ccc(OCc2ccc(Cl)cc2Cl)cc1` was 8.2% (inactive); that for `CCN(CC)c1ccc2nc3ccc(N)cc3[n+](-c3ccccc3)c2c1` was 52.3% (active).
Then `Cc1ccc2[nH]c3nc(N/N=C/c4cccc(O)c4)nnc3c2c1`, with 27.8% (inactive); and `CCCC(=O)NC(c1ccccc1Cl)c1ccc2cccnc2c1O` (stereo not given), with 35.6% (inactive); and `CN(Cc1cnc2nc(N)nc(N)c2n1)c1ccc(C(=O)NC(CCC(=O)O)C(=O)O)cc1C(F)(F)F` (stereo not given), with 51.9% (active).
The value for `O=[N+]([O-])c1ccc(Sc2cccc[n+]2[O-])c2nonc12` was 91.7% (active); that for `COc1cc(C=NO)nc(-c2ccccn2)c1` was 54% (active).
`COc1ccc(Cn2c(-c3ccc(C)cc3)c[n+]3ccccc23)cc1`: the inhibition was 19.8% (inactive).
On to `Cc1ccc(S(=O)(=O)/N=C2\C=C(Nc3ccc(O)cc3)C(=O)c3ccccc32)cc1`, for which the inhibition is 71.1% (active).
With `CC[n+]1c(C=C2C=C(C)OC(C)=C2)sc2ccccc21`, the inhibition is 40.9% (inactive).
The value for `CCCCCn1c2c(c(=N)c3ccccc31)CCC2` was 32% (inactive).
Take `CCOc1ccccc1O[C@H](c1ccccc1)[C@H]1CNCCO1`: the inhibition is -8.72% (inactive).
On to `COC(=O)C1=C(CN2CCCc3ccccc32)NC(=O)NC1c1ccc(F)cc1` (stereo not given), for which the inhibition was 60% (active).
The value for `CC(=NNC(=S)Nc1cccc(C)c1)c1ccccn1` was 1.68% (inactive); that for `CC(C)(C)N(Cc1ccc2c(c1)OCO2)C(=O)/C=C\S(=O)c1ccccc1` (stereo not given) was 17.8% (inactive); that for `COc1ccccc1-n1cc([C@@H]2C[C@H]3CN(c4ccccc4)C(=O)[C@]34CCCN24)cn1` was 26.6% (inactive).
The value for `COc1ccc2cc3cc(C(=O)Nc4cc(OC)c(OC)c(OC)c4)oc3nc2c1` was 9.93% (inactive); that for `CCCc1nc2c(=O)n(C)c(=O)nc-2n(C)n1` was 18.4% (inactive); that for `CC[C@@H]1CCC[C@@H](O)[C@@H](C)C(=O)O[C@H](C)[C@@H](C)C/C=C(C)/C(OC)=C\C(=O)N(C)C([C@@H](C)CC)C(=O)N(C)[C@@H](C(C)C)C(=O)N(C)[C@@H](COC)C(=O)N2CCC[C@H]2C(=O)N(C)[C@@H](C(C)C)C(=O)N2CCC[C@H]2C(=O)O1` (stereo not given in full) ([NMeξIle][NMeV][NMeS](Me)P[NMeV]P; linker N-C via X1) was 57.1% (active).
Regarding `CC1(C)CC(N2CCN(Cc3ccccc3)CC2)=CC(=[N+]2CCCCC2)C1`, the inhibition was -6.45% (inactive).
In the case of `Cc1ccc(-c2cc3cccc[n+]3cc2-c2ccc(C)cc2)cc1`, the inhibition is 35.9% (inactive).
In the case of `CC(=O)NC(c1ccc(Cl)cc1)c1ccc2cccnc2c1O` (stereo not given), the inhibition was 80% (active).
Then `CCN(CC)CCn1c2ccccc2c2cnc(N)c(C#N)c21`, with 30.1% (inactive); and `C(=NNc1ccc2ccccc2n1)c1ccccn1`, with -75.3% (inactive).
Turning to `CN(C)CCNc1ccc(CO)c2oc3ccc(O)cc3c(=O)c12`, the inhibition was 33% (inactive).
Then `CCCCCc1ccc(OCCC[n+]2ccccc2)c(CCCCC)c1`, with 31.3% (inactive); and `COc1ccc(CCNc2ncnc3c2oc2ccccc23)cc1OC`, with 2.85% (inactive); and `COc1ccccc1C(=O)Nc1nc2ccccc2s1`, with 56.6% (active).
As to `CC(NNC(=S)N1CCN(c2ccccn2)CC1)c1nccc2ccccc12` (stereo not given), the inhibition was 55.6% (active).
On to `COc1cc(NS(C)(=O)=O)ccc1Nc1c2ccccc2nc2ccccc12`, for which the inhibition is 61.1% (active).
The value for `CN(C)c1cc[n+](CC(=O)c2ccc(-c3ccccc3)cc2)cc1` was 35% (inactive); that for `Cc1ccc2ccc3cccnc3c2n1` was 12% (inactive).
The value for `CC1=NN(c2nc3ccccc3[nH]2)C(=O)C1Cc1ccccc1` (stereo not given) was 48.1% (active); that for `N=c1c2c(-c3ccccc3)c(-c3ccccc3)n(Cc3ccccc3)c2ncn1CCO` was 39.8% (inactive).
Take `COc1cccc(Cn2c(NCc3cccnc3)nc3c2c(=O)n(C)c(=O)n3C)c1`: the inhibition was 58.1% (active).
Regarding `CC(C)(O)C#Cc1ccc([C@@H]2C[C@H]3CN(c4ccccc4)C(=O)[C@]34CCCN24)s1`, the inhibition was 45.8% (inactive).
The value for `O=C(N/N=C(\c1ccccc1)c1cccnc1)c1cccc(F)c1` was 31% (inactive).
